In the library only some 17% were active in any assay of this set; here they are far more common.
TGFb SMAD3 inh: inhibitors of TGF-b signaling; HepG2 CAGA-GFP TGF-b/SMAD3 reporter, GFP fluorescence, 18 h; TGF-beta stimulated, 500 pg/mL final; Potency, µM (series often up to 46.1 µM), usual class: inhibitors; 410,000 tested, 1.2% active; AID 588855; further: nearly all actives have a fitted effect of over 65% in size
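HEPG2 CAGA-GFP reporter cells (1000/well, DMEM with 1% FBS) received compounds, then recombinant TGF-beta at 500 pg/mL final for 18 hours at 37 degrees C. Per-cell GFP summed per well was normalised to unstimulated and stimulated DMSO controls before curve fitting.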
ATXN2 expr inh: inhibitors of ATXN2 expression; HEK-293 ATXN2-luciferase reporter, luminescence, 24 h; Potency, µM (highest dose often 57 µM), actives largely listed as inhibitors; 360,000 tested, 0.72% active; AID 1745845; further: nearly all actives have a fitted effect of over 55% in size
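ATXN2-luciferase reporter cells (luciferase flanked by upstream and downstream ATXN2 gene portions) were treated 24 h at 37 °C with compounds at up to 57 uM. SteadyGlo luminescence gave expression; GF-AFC fluorescence gave viability.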
HepG2 viability: counter-screen for TGF-b inhibitors: cytotoxicity in HepG2 cells | HepG2 CAGA-GFP viability, ATP luminescence, 18 h | Potency, µM (titrated, usually from 46.1 µM), usual class: cytotoxic | 410,000 tested, 0.76% active | AID 588856
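HepG2 CAGA-GFP cells (1000/well, DMEM with 1% FBS) received compound, then TGF-beta at 500 pg/mL final, and were incubated 18 hours at 37 degrees C. Viability was read by CellTiter-Glo luminescence. Media-only wells were set as complete cell-killing and DMSO as no toxicity.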
S2 tox: cell viability loss in ATXN counter-screen. AID 651635. S2 cells (HEK-293 line with an ATXN2-luciferase reporter) viability, CellTiter-Fluor protease fluorescence, 24 h. Potency, µM (top dose mostly 56.7 µM), hits mostly cytotoxic. 400,000 tested, 0.49% active; further: nearly all actives have a fitted effect of over 40% in size
DT40 TDP1 no CPT: qHTS for Inhibitors of human tyrosyl-DNA phosphodiesterase 1 (TDP1): qHTS in cells in absence of CPT | DT40 Tdp1-/- hTDP1 cells, no CPT, ATP luminescence, 48 h | Potency, µM (doses to about 46.2 µM), hits mostly inhibitors | 420,000 tested, 15% active; further: nearly all actives have a fitted effect of over 55% in size
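Chicken DT40 Tdp1-/- cells stably complemented with human TDP1 were seeded at 400 cells/well with DMSO in place of 20 nM camptothecin. After compound pinning, cells grew at least 48 hr at 37 °C; viability read by CellTiter-Glo luminescence.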
DT40 TDP1 CPT: growth inhibition of DT40 Tdp1-/-;hTDP1 cells with camptothecin (screen for TDP1 inhibitors); 420,000 tested, 12% active; Potency, µM (top dose mostly 46.2 µM), hits mostly inhibitors; chicken DT40 Tdp1-/-;hTDP1 cells + 20 nM CPT, ATP luminescence, 48 h; further: nearly all actives have a fitted effect of over 55% in size
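Chicken DT40 Tdp1-/- cells complemented with human TDP1, 400 cells/well, exposed to compounds plus 20 nM camptothecin for at least 48 h at 37 C; viability read as ATP content by CellTiter-Glo luminescence.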
Hits are given with their value; i = inactive; ? = inconclusive; nt = not tested or not shown. The call rests on the fitted dose curve; in most records, active means well fitted curve in the direction sought with a large enough effect; inconclusive means small, poorly fitted or top-dose-only effect, or another doubt; inactive means no such curve, though single readings can be large; an effect the other way counts as inactive or inconclusive.

SMILES | TGFb SMAD3 inh | ATXN2 expr inh | HepG2 viability | S2 tox | DT40 TDP1 no CPT | DT40 TDP1 CPT
COCC1CCN(Cc2c(C(=O)N3CCOCC3)nc3c(C)cccn23)C1 (stereo not given) | i | nt | i | i | i | i
COc1ccc(CNc2ncnc3onc(C)c23)cc1 | i | nt | i | nt | 13µM | 16.4µM
CCOC(=O)C1=C(N)n2c(s/c(=C\c3ccco3)c2=O)=C(C(=O)OC(C)C)C1c1ccco1 (stereo not given) | i | i | i | i | 21µM | ?
COc1ccc(C(=O)NCC(c2cccnc2)N2CCN(c3ccc(F)cc3)CC2)cc1OC (stereo not given) | i | i | i | i | ? | ?
CN(C)CCCn1c(N)c(S(=O)(=O)c2ccccc2)c2nc3ccccc3nc21 | i | i | i | i | ? | 18.4µM
COc1ccc(-c2nc(SCC(=O)N3CCN(c4ccc(F)cc4)CC3)n[nH]2)cc1 | i | nt | i | nt | i | i
O=C(CN1CCN(C(=O)C2CCN(C(=O)/C=C/c3ccccc3)CC2)CC1)Nc1ccccc1Cl | ? | i | i | i | 18.4µM | ?
Cc1cc(C)cc(N(C)S(=O)(=O)c2nnc(NC(=O)COc3ccc(Cl)cc3)s2)c1 | i | nt | i | nt | i | i
CC(=O)CSc1nnc2cc(C)c3cc(C)cc(C)c3n12 | i | nt | i | nt | i | i
CCOc1ccc(Nc2ncnc3c2nc2n3CCCCC2)cc1 | i | i | i | i | 20.6µM | ?
CNc1ccc(/C=C2\C=Cc3ccccc32)cc1Cl | ? | nt | i | nt | ? | ?
COc1ccccc1CNS(=O)(=O)c1ccc2c(c1)NC(=O)CO2 | i | i | i | i | i | i
Cc1ccc(S(=O)(=O)NNC(=O)c2cccs2)c(C)c1 | i | i | i | i | i | i
O=C(COC(=O)/C=C/c1ccc(F)cc1)NC1CC1 | i | i | i | i | i | i
COCCCNC(=O)C[C@H]1C[C@H](C(=O)N(C(C)C)C(C)C)[C@@]2(C)c3[nH]c4cc(-c5ccco5)ccc4c3CCN2C1=O | 11.2µM | i | i | i | 23.1µM | 16.4µM
O=[N+]([O-])c1ccc2nonc2c1Nc1cccc(F)c1 | i | i | i | i | i | i
O=C(COc1ccccc1)Nc1ccc(-c2ccc(N3CCOCC3)nn2)cc1 | i | i | i | i | ? | ?
Cc1cc(C)cc(CN2C(=O)NC3(CCCCCC3)C2=O)c1 | i | i | i | i | i | i
COc1ccc(-c2csc(NC(=O)CN3C(=O)NC4(CCCC4)C3=O)n2)cc1 | i | i | i | i | i | i
CN(C)c1nc2c(N)ncnc2n1C1OC(CO)C(O)C1O (stereo not given) | i | i | i | i | i | i
CCN(CC)C(=O)CSc1nc2[nH]ncc2c(=O)[nH]1 | i | i | i | i | i | i
CCc1cc(C(=O)Nc2cc(S(=O)(=O)N3CCCCC3)ccc2N2CCN(C)CC2)sc1C | ? | nt | i | ? | 4.11µM | 4.61µM
COc1ccc2nc(N=Nc3ccc(N(C)C)cc3)sc2c1 | i | i | i | ? | ? | 16µM
Cc1c(-c2ccccc2)oc2c(C(=O)N3CCN(c4ccccc4F)CC3)cccc2c1=O | i | i | i | i | 21µM | 21µM
CC(c1ccccc1)C(CC(=O)O)C(=O)Nc1ccc(Cl)c(Cl)c1 (stereo not given) | i | i | i | i | i | i
Cc1nn(C)c(C)c1S(=O)(=O)N(CC(=O)NCCc1ccc(Cl)cc1)c1ccc(C(C)C)cc1 | i | nt | i | nt | 14.6µM | 16.4µM
CCOc1ccccc1Nc1nc2ccccc2nc1NS(=O)(=O)c1ccc(Cl)cc1 | i | i | i | i | 5.17µM | ?
CCN(Cc1ccc(O)cc1)CC1CCCN(CCc2cccc(F)c2)C1 (stereo not given) | i | nt | i | i | ? | 16µM
CSc1ccc(C(=O)C2CCCN(Cc3cccn3-c3cccnc3)C2)cc1 (stereo not given) | ? | i | i | ? | 5.17µM | 4.61µM

Source: PubChem
